Screening results deposited in PubChem by National Center for Advancing Translational Sciences (NCATS).
The list is not random: actives were taken first. Their share in the collection is about 19%.
DT40 TDP1 no CPT – qHTS for Inhibitors of human tyrosyl-DNA phosphodiesterase 1 (TDP1): qHTS in cells in absence of CPT; DT40 Tdp1-/- hTDP1 cells, no CPT, ATP luminescence, 48 h; Potency, µM (top dose mostly 46.2 µM), inactives show at the highest dose activity change, negative = growth inhibition, hits mostly inhibitors; 15% of 420,000 active; AID 686978, 2013; also: potency is read from the fitted curve at half-maximal effect; nearly all actives have a fitted effect of over 55% in size
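Growth kinetics read by CellTiter-Glo luminescence after ≥48 hr at 37 °C. Cells: DT40 Tdp1-/- stably carrying human TDP1, 400 per well, compound exposure in the absence of CPT (DMSO vehicle).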
IL-1B inflam inh – qHTS for Inhibitors of Inflammasome Signaling: IL-1-beta AlphaLISA Primary Screen; THP-1 LPS/ATP IL-1B secretion, AlphaLISA, 16 h; hits give low values; activity change, % at 57.5 µM; 4.7% of 360,000 active; in the data active = activity change below about -50%; inconclusive = mostly about -30% to -49%
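Secreted IL-1B measured by AlphaLISA bead assay after 16 h compound exposure of THP-1 cells; compounds (final up to 57.5 uM) added 1 h before LPS (250 ng/mL) and ATP (1.25 mM) stimulation; lower signal means less secretion.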
HT1080 IDH1KD tx – qHTS for induction of synthetic lethality in tumor cells producing 2HG: qHTS for the HT-1080-IDH1KD cell line. HT-1080 IDH1 knockdown viability, ATP luminescence, 48 h. Potency, µM (titrated, usually from 46.1 µM), without a hit: at the top dose activity, negative = toxicity, most hits filed as cytotoxic. 2% of 360,000 active;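 also: potency is read from the fitted curve at half-maximal effect; 0% = DMSO wells and -100% = cell-free medium wells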
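CellTiter-Glo luminescence after 48 h compound exposure at 37 degrees C of IDH1-knockdown HT-1080 cells in 5% FBS RPMI. %Activity scaled between DMSO wells and cell-free media wells, with curves fitted and assigned curve classes.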
HT1080-NT tox – qHTS for induction of synthetic lethality in tumor cells producing 2HG: qHTS for the HT-1080-NT fibrosarcoma cell line; Potency, µM (highest dose often 46.1 µM), for the others: at the top dose activity, negative = less viability, most hits filed as cytotoxic; 1.6% of 360,000 active; HT-1080-NT fibrosarcoma viability, CellTiter-Glo ATP luminescence, 48 h;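 also: NT is the 2HG producing partner of a matched IDH1 knockdown line; potency is read from the fitted curve at half-maximal effect; 0% = DMSO-treated cells and -100% = media-only wells without cells; nearly all actives have a fitted effect of over 55% in size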
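750 cells/well, RPMI + 5% FBS; 2 h settle, compound pin-transfer, 48 h at 37 degrees C. CellTiter-Glo 10 min RT, luminescence. Normalized to DMSO and media-only wells.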
DT40 TDP1 CPT – qHTS for Inhibitors of human tyrosyl-DNA phosphodiesterase 1 (TDP1): qHTS in cells in presence of CPT. chicken DT40 Tdp1-/-;hTDP1 cells + 20 nM CPT, ATP luminescence, 48 h. 12% of 420,000 active. Potency, µM (doses to about 46.2 µM), for inactives: at the top dose activity change, negative = growth inhibition, usual class: inhibitors; also: potency is read from the fitted curve at half-maximal effect; nearly all actives have a fitted effect of over 55% in size
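Chicken DT40 Tdp1-/- cells stably complemented with human TDP1 were seeded at 400 cells/well in medium containing 20 nM camptothecin, exposed to pin-transferred compounds, and grown at 37 °C for at least 48 hr. Viability was read as ATP luminescence.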
Numbers without * were called inactive; ? = inconclusive; . = not tested or not shown; [ ] = dose if it differs, or a comment. Unless noted, calls follow the shape of the dose curve; as a rule, active = well fitted curve in the direction sought with a large enough effect; inconclusive = small, poorly fitted or top-dose-only effect, or another doubt; inactive = no such curve, though single readings can be large; an effect the other way counts as inactive or inconclusive. Unless noted, % is scaled to controls: 0 for no effect and ±100 for the full control effect.

SMILES	DT40 TDP1 no CPT	IL-1B inflam inh	HT1080 IDH1KD tx	HT1080-NT tox	DT40 TDP1 CPT
O=c1nc(-c2ccccc2Cl)c2cc(F)ccc2[nH]1	?	1	-11%	-15%	-13%
COc1ccc(-c2nn(-c3ccccc3)cc2CO)cc1	?	-27	-13%	-6%	-24%
CCCCNC(=O)C[C@@H]1C[C@@]2(C(=O)OC)CC(C)(C)CC=C2N(Cc2ccccc2)C1=O	?	-28	-1%	-16%	?
Cc1ccc(CN2C(=O)C(Cc3ccccc3)Nc3ncnc(N4CCCCC4)c32)cc1 (stereo unspecified)	?	-19	-4%	-1%	18µM*
Clc1ccc(CNCCCSc2ncccn2)cc1	?	-16	?	?	-82%
COc1ccc(C)cc1S(=O)(=O)NCc1ccccn1	2%	-11	-2%	1%	1%
CC(C)(C)C1CCc2nc(NC(=O)COc3ccccc3[N+](=O)[O-])sc2C1 (stereo unspecified)	?	.	.	.	16µM*
COc1ccc(NS(=O)(=O)c2cc(NC(=O)C3=NN(c4ccccc4)C(=O)CC3)ccc2OC)cc1	0.18µM*	-8	-16%	-19%	?
O=C1c2ccccc2C(Nc2ccccc2F)N1c1cccnc1 (stereo unspecified)	-14%	4	-3%	1%	-22%
CCCCSc1nc(O)cc(=O)n1CC	3%	44	-5%	4%	-1%
Cc1ccc(C(=O)N/C(=C\c2ccccc2F)c2nc(=S)[nH][nH]2)cc1	?	-1	-2%	-2%	21µM*
N#Cc1nc(N2CCOCC2)nc(N2CCOCC2)n1	26µM*	-1	-1%	-1%	18µM*
Cc1oc(-c2ccccc2F)nc1CSCC(=O)NCCc1ccccc1	18µM*	.	.	.	13µM*
CC1Cc2ccccc2N1C(=O)CN1CCN(S(=O)(=O)c2cccs2)CC1 (stereo unspecified)	15µM*	0	0%	10%	?
CC1CN(C(=S)SCC(=O)c2ccc([N+](=O)[O-])cc2)CC(C)O1 (stereo unspecified)	5.2µM*	-23	-3%	-13%	2.6µM*
Cc1ccc(CNC(=O)C(C)n2c(=O)cc(-c3ccccc3)c3c(C)nn(C)c32)cc1 (stereo unspecified)	?	.	.	.	18µM*
c1cncc(-c2nn3c(Cn4nnc5ccccc54)nnc3s2)c1	?	-7	8%	4%	?
COc1ccc2c(c1)OC/C(=C/c1ccc(O)c(O)c1)C2=O	2.6µM*	.	.	.	3.3µM*
Cc1nc2ncccn2c1-c1csc(Nc2ccc(S(N)(=O)=O)cc2)n1	5%	-2	10%	5%	37%
Cc1cccc(C(=O)NCCN2CCN(c3ccccc3)CC2)c1	-19%	-13	8%	-1%	-9%
CN1CCN(c2cc3c(c4c2[nH]c2ccccc24)C(=O)CC(C)(C)C3)CC1	16µM*	-65*	-26%	-9%	?
O=C(Nc1nc(=O)n(C(=O)c2cccc(C(F)(F)F)c2)s1)c1ccccc1	-13%	-13	4%	7%	?
COc1ccc(Nc2cc(C(=O)NCCCOC(C)C)c3ccccc3n2)c(OC)c1	16µM*	-6	13%	1%	16µM*
CC(C)C[C@@H](CN1CCC[C@@H]1CN1C(=S)NC[C@@H]1Cc1ccc(O)cc1)N1C[C@H](Cc2ccccc2)N(CCc2ccccc2)C1=S	?	-17	-19%	-14%	?
COc1ccc(/C=C2\CCC/C(=C\C=N\N(C)C)C2=O)cc1	?	-59*	-25%	-24%	?
SMILES	DT40 TDP1 no CPT	IL-1B inflam inh	HT1080 IDH1KD tx	HT1080-NT tox	DT40 TDP1 CPT
C[C@H](CO)N1C[C@H](C)[C@H](CN(C)Cc2cccc(C(F)(F)F)c2)OCc2ccccc2-c2c(n(C)c3ccccc23)C1=O	-12%	-5	8%	5%	6%
CN1CCN(C(CNC(=O)C(=O)Nc2ccc(F)cc2)c2cccnc2)CC1 (stereo unspecified)	-3%	.	.	.	-21%
COc1ccc(N2CC(NC(=O)c3cccs3)CC2=O)cc1 (stereo unspecified)	-7%	.	.	.	-17%
c1cc(CNCCNCc2ccncc2)ccn1	6%	-3	-1%	0%	13%
CCOC(=O)c1nnc(-c2ccc(C)cc2)nc1Sc1cccc(Cl)c1	?	1	11%	1%	9.2µM*
CC1Cc2cc(S(=O)(=O)NCc3ccccc3)ccc2N1C(=O)C1CC1 (stereo unspecified)	?	0	-3%	-9%	?
O=C(CSCC(=O)c1ccc([N+](=O)[O-])cc1)c1ccc([N+](=O)[O-])cc1	?	9	0%	-3%	21µM*
COC(=O)[C@]12CCCCC=C1N(Cc1ccc3c(c1)OCO3)C(=O)[C@H](CC(=O)N1CCC(c3ccccc3)CC1)C2	18µM*	-13	-13%	-24%	?
COc1ccc(-c2nc3cccc(C)n3c2NCC2CCCO2)cc1O (stereo unspecified)	?	?	-8%	-3%	?
COc1ccccc1N1CCN(C(=O)c2cc(S(=O)(=O)N3CCCCC3)ccc2C)CC1	?	22	-4%	-17%	?
COc1ccccc1/C=C/C(=O)OCC(=O)Nc1cc(C(F)(F)F)ccc1N1CCOCC1	2.6µM*	35	?	?	4.1µM*
O=C(Nc1cccc(Cl)c1Cl)C1CC(=O)N(c2ccc(Br)cc2)C1 (stereo unspecified)	-26%	-6	?	?	-16%
CCCCN(C(=O)Cc1ccc2c(c1)OCCO2)c1c(N)n(CC(C)C)c(=O)[nH]c1=O	-24%	3	23%	11%	2%
O=C(Cn1c(=O)n(-c2ccc(Cl)cc2)c(=O)c2c3c(sc21)CCC3)c1ccc(F)cc1	9.2µM*	.	.	.	8.2µM*
COc1ccc(Cl)cc1NC(=O)C1CSC(c2ccncc2)=N1 (stereo unspecified)	?	-3	-6%	-9%	21µM*
Cn1cc(-c2cc3n(n2)CCC(=O)N3CCCC(=O)NCc2ccccc2Cl)c2ccccc21	13µM*	.	.	.	16µM*
Cc1ccc(C)c(-n2cc(CN3CCCN(C=O)CC3)c(-c3ccccc3)n2)c1	4%	14	-6%	0%	-13%
COc1ccc(-n2c(CNC(=O)c3cc(OC)c(OC)c(OC)c3)n[nH]c2=S)cc1	-13%	10	-21%	-16%	-6%
O=C(Cn1cnc2ccccc21)N/N=C/c1cccc([N+](=O)[O-])c1	-9%	22	13%	4%	-1%
CCOC(=O)c1ccc(NC2c3ccccc3C(=O)N2c2cccnc2)cc1 (stereo unspecified)	10µM*	41	-15%	-28%	12µM*
